GALK inhibitor = qHTS Assay for Inhibitors of Human Galactokinase (GALK): NCGC Sytravon Library Screen; recombinant GALK, Kinase-Glo ATP luminescence, 1 h; AID 1347072, 2019; P51570; 44,000 tested, under 10 active; Potency, µM (top dose mostly 57.5 µM), without a hit: at the top dose activity, negative = inhibition, usual class: inhibitors;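 note: plate controls were full GALK reaction for no effect and reaction lacking GALK for full effect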
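5 nM GALK with 35 µM ATP and 100 µM galactose in HEPES pH 8.0, MgCl2, NaCl, DTT, BSA; 1 h RT reaction, remaining ATP detected by Kinase-Glo Plus luminescence after 10 min; qHTS concentration series.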
GALC G270D act = A Novel Cell-Based Assay to Identify Small Molecules for B -Galactocerebrosidase | 45,000 tested, 0.1% active | P54803 | AID 1159614, 2016 | Potency, µM (highest dose often 57.5 µM), actives largely listed as activators | 145M-Twi-hGALC-G270D cells (Twitcher mouse brain line with human GALC G270D), HMU-beta-Gal fluorescence, 48 h; note: potency is the fitted concentration of half-maximal effect; 0% is about no effect; nearly all actives have a fitted effect of over 65% in size
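Live 145M-Twi cells (Twitcher mouse brain-derived, GALC-null) stably expressing human GALC-G270D, with a wild-type GALC line, were compound-treated. Residual GALC activity was then read as fluorescence from 0.1 mM final HMU-β-gal at pH 5.2; higher signal means activation.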
FH mod = Identification of activators of human fumarate hydratase by quantitative high-throughput screening | 54,000 tested, 0.22% active | Fumarate hydratase, mitochondrial (Homo sapiens), P07954 | FH coupled MDH/diaphorase resazurin fluorescence, 15 min | Potency, µM (series often up to 79.9 µM), for inactives: top-dose activity change, negative = inhibition, actives largely listed as inhibitors | AID 1347055, 2019; note: potency is the fitted concentration of half-maximal effect; % is set by controls: 0 for no effect and ±100 for the full control effect; the screen sought activators but most active calls are inhibition curves; nearly all actives have a fitted effect of over 45% in size
TSG101-PTAP inh = qHTS Validation Assay for Inhibitors of HIV-1 Budding by Blocking the Interaction of PTAP/TSG101: Sytravon Library Screen; Tumor susceptibility gene 101 protein (Homo sapiens), Q99816; Fluorescence polarization, FITC-PTAP peptide/Tsg101, 20 min; Potency, µM (doses to about 115 µM), usual class: inhibitors; 44,000 tested, under 10 active; note: potency is the fitted concentration of half-maximal effect; 0% is about no effect
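Fluorescence polarization binding of Tsg101 binding domain (10 uM final) to FITC-labeled PTAP-motif peptide (50 nM final) in HEPES pH 7.5/NaCl/Tween 20/EDTA/TCEP buffer; 20 min at r.t. Actives by curve class, <25 µM, efficacy <60% inhibition.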
B2AR arrestin ag = qHTS assay of beta-arrestin-biased ligands of beta2-adrenergic receptor: NCGC Sytravon Library Screen | Potency, µM (highest dose often 46.1 µM), hits mostly activators | 44,000 tested, under 10 active | HTLA Tango cells, beta-arrestin recruitment, luciferase luminescence, 18 h | AID 1347077, 2019;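 note: potency is the fitted concentration of half-maximal effect; 0% = DMSO and full agonism = EC100 isoproterenol or metaproterenol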
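Tango cells expressing recombinant beta2-AR and beta-arrestin were treated with compounds (up to 46 microM titration) in DMEM with 1% FBS for 18 hr at 37 degrees C. Beta-arrestin recruitment drove tTA-dependent luciferase, read by luminescence; curves were fitted and classed.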
NTMT1 inh = Primary qHTS for Inhibitors of N-terminal methyltransferase 1 (NTMT1): MTaseGlo Assay. N-terminal Xaa-Pro-Lys N-methyltransferase 1 (Homo sapiens), Q9BV86. NTMT1 MTase-Glo SAH luminescence, purified enzyme. Potency, µM (doses to about 114 µM), inactives show at the highest dose activity change, negative = inhibition, usual class: inhibitors. 59,000 tested, 2.5% active. AID 1645870, 2021;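 note: potency is the fitted concentration of half-maximal effect; plate controls were DMSO vehicle for no effect and no enzyme for full effect; nearly all actives have a fitted effect of over 65% in size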
Target sequence (Q9BV86 whole entry, looked up): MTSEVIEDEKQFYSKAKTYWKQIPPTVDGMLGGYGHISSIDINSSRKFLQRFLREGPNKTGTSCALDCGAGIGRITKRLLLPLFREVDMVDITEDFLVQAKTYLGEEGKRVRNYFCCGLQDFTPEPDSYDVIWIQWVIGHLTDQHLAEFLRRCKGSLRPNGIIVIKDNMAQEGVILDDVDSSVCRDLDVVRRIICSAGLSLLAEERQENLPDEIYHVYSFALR
* marks the source's active call; other numbers are inactive results; i = inactive; ? = inconclusive; / = not tested or not shown; ! = repeats disagree; [ ] = dose if it differs, or a comment. The entries come from a sample that favours hits as a whole. Calls come from the whole dose curve; as a rule, active = well fitted curve in the direction sought with a large enough effect; inconclusive = small, poorly fitted or top-dose-only effect, or another doubt; inactive = no such curve, though single readings can be large; an effect the other way counts as inactive or inconclusive.

SMILES	GALK inhibitor	GALC G270D act	FH mod	TSG101-PTAP inh	B2AR arrestin ag	NTMT1 inh
COc1ccc2oc(NC3=NC(c4[nH]ncc4Cl)C4=C(CCCC4=O)N3)nc2c1 (stereo unspecified)	/	/	/	/	/	-8%
O=C1OC2(c3ccc(O)cc3Oc3cc(O)ccc32)c2ccccc21	/	i	-26%[53.3 µM]	/	/	16%[57.5 µM]
COc1cccc(N2CCN(c3ncc4c(n3)CCN(Cc3ccc(Br)cc3)C4)CC2)c1	-1%	i	-8%	i	i	50µM*
CC(C)(C)C1CCC(C(=O)Nc2ccc(S(=O)(=O)Nc3nccs3)cc2)CC1 (stereo unspecified)	/	/	/	/	/	9%
Cc1c(C(=O)OCc2ccco2)[nH]c2c1C(=O)CC(c1ccco1)C2 (stereo unspecified)	/	/	/	/	/	-22%[57.5 µM]
COc1ccc(-c2nn(-c3ccc(F)cc3)c3c2cnc2cc4c(cc23)OCO4)cc1	0%	i	-2%	i	i	3%
CCOc1ccc(CCNC(=O)C2=C(C)OCCO2)cc1OCC	/	/	/	/	/	11%
Cc1ccccc1CC1C(=O)Nc2ccc(Br)cc21 (stereo unspecified)	0%	i	-27%	i	i	?
Cc1ccccc1NS(=O)(=O)c1ccc2[nH]cc(C(=O)NC3CCCCC3)c(=O)c2c1	0%	i	?	i	i	-17%
c1cn2cc(-c3ccc4cn[nH]c4c3)nc(Nc3ccc(N4CCOCC4)cc3)c2n1	/	/	-6%	/	/	20µM*
c1ccc(CNc2nc(NCc3ccccc3)c3ccccc3n2)cc1	/	/	0%[53.3 µM]	/	/	45µM*!
Cc1ccc(-c2nc3ccccn3c2Nc2ccc3c(c2)OCCO3)o1	0%	i	-8%	i	i	16µM*
N#C/C(=C\c1ccc(O)c(O)c1)C(=O)NCCc1ccccc1	/	/	32µM*	/	/	/
O=S(=O)(c1cccc2c(I)cccc12)N1CCCNCC1	/	/	-5%	/	/	40µM*!
CN[C@@H](C)C(=O)N[C@H]1CCCC[C@H]2CC[C@@H](C(=O)N[C@@H](c3ccccc3)c3cn(CCCCc4ccc(CCCCn5cc([C@@H](NC(=O)[C@@H]6CC[C@@H]7CCCC[C@H](NC(=O)[C@H](C)NC)C(=O)N76)c6ccccc6)nn5)cc4)nn3)N2C1=O	/	/	-8%[53.3 µM]	/	/	28µM*!
CN1CCC(c2c(O)cc(O)c3c(=O)cc(-c4ccccc4Cl)oc23)C1CO (stereo unspecified)	/	/	13%	/	/	50µM*
CCN(CCCNC(=O)c1cc2cc3ccc(OC)cc3nc2s1)c1cccc(C)c1	4%	i	-7%	i	i	79µM*
CCC1CCCCN1CCCNC(=O)c1cc2c(Cl)nc3ccc(C)cc3c2s1 (stereo unspecified)	8%	i	-15%	i	i	28µM*
CCc1nc(SC)ncc1C(=O)N1CCN(c2cc(C)ccc2C)CC1	1%	i	-8%	i	i	89µM*
Cc1ccc(C2CC(=O)Nc3cc4c(cc32)OCCO4)cc1 (stereo unspecified)	1%	i	2%	i	i	-10%
CC(C)OCCCNc1ncnc2sc3c(c12)CCCC3	7%	i	-5%	i	i	50µM*
C=CC(=O)Nc1cc(Nc2nccc(-c3cn(C)c4ccccc34)n2)c(OC)cc1N(C)CCN(C)C	/	/	0%	/	/	25µM*
N[C@@H](Cc1cc(I)c(O)c(I)c1)C(=O)O	/	i	-20%[53.3 µM]	/	/	14µM*
CCc1ccc(C2CC(=O)Nc3cc4c(cc32)OCO4)cc1 (stereo unspecified)	-9%	i	-6%	i	i	89µM*
O=C(OC1C=C(CO)C2C(OC3OC(CO)C(O)C(O)C3O)OC=CC12O)c1ccc(O)cc1 (stereo unspecified)	/	/	-1%[53.3 µM]	/	/	4%[29.8 µM]
CCC1CCc2nc3sc(C(=O)Nc4cccc(F)c4)c(N)c3cc2C1 (stereo unspecified)	2%	i	14%	i	i	-12%
O=C(Nc1cccc(Cl)c1)c1c(NC(=O)C(F)(F)F)sc2c1CCCC2	-1%	i	?	i	i	8.9µM*
COc1ccc(C2CC(=O)N3CN(C4CCCCC4)CSC3=C2C#N)cc1 (stereo unspecified)	6%	i	-34%	i	i	13µM*

High-throughput results as filed in PubChem BioAssay.
